Shown are actives, neighbours in structure and some others; about 0.81% of the full set was active somewhere.
SARS PLP yeast – blocks SARS-CoV papain-like protease in a yeast assay | Potency, µM (series often up to 32.9 µM), inactives show at the top dose activity, positive = growth rescue, hits mostly activators | S. cerevisiae expressing SARS-CoV PLpro, growth rescue | AID 485353 | hit rate 0.19% among 330,000; calls by dose curve; note: 0% is about no effect; nearly all actives have a fitted effect of over 55% in size
TbPYK inhibitor – T. brucei pyruvate kinase inhibition. Q57TT1. TbPYK enzyme, Kinase-Glo Plus ATP luminescence, 45 min. Potency, µM (highest dose often 76.8 µM), without a hit: at the top dose activity, negative = inhibition, most hits filed as inhibitors. hit rate 0.12% among 410,000; note: % is set by controls: 0 for no effect and ±100 for the full control effect; nearly all actives have a fitted effect of over 50% in size
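Luminescent Kinase-Glo Plus end-point after 45 min room-temperature reaction of T. brucei pyruvate kinase started with 130 uM ADP (final). Buffer TEA 50 mM pH 7.2 with KCl, MgCl2, BSA, Tween-20; titration-based qHTS with fitted concentration-effect curves.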
LmPK inhibitor – LmPK (Leishmania mexicana) enzyme inhibition | purified LmPK, Kinase-Glo ATP luminescence, 1 h | hit rate 0.37% among 290,000 | Potency, µM (highest dose often 57.5 µM), without a hit: at the top dose activity change, negative = inhibition, usual class: inhibitors | AID 1721 | Q27686; note: % is set by controls: 0 for no effect and ±100 for the full control effect
Target sequence (Q27686 whole entry, looked up): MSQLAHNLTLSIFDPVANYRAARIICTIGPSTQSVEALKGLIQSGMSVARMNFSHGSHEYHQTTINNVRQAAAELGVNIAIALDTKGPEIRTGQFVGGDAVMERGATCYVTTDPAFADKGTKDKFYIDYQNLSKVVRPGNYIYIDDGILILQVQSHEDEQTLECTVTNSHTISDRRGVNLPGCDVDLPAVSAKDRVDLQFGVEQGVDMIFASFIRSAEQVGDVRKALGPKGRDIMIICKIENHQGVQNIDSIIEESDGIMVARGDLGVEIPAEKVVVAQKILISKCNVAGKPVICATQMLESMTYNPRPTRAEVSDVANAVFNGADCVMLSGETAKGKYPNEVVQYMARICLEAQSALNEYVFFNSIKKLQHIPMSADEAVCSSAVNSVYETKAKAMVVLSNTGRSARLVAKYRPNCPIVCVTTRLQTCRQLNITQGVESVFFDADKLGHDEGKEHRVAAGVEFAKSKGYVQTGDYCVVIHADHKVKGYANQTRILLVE
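0.1 nM LmPK, 0.5 mM PEP, 0.1 mM ADP; 50 mM imidazole pH 7.2, 7 mM MgCl2, 50 mM KCl; 1 h RT. Kinase-Glo luminescence readout, normalized to no-enzyme (full inhibition) and uninhibited wells.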
RE007 growth inh – less growth of the S. pombe RE007 Vpr strain; S. pombe RE007 Vpr strain, BacTiter-Glo ATP luminescence, 24 h; Potency, µM (series often up to 92.2 µM), without a hit: at the top dose activity change, negative = less growth, actives largely listed as inhibitors; hit rate 0.21% among 360,000; AID 651644; active = well fitted falling curve with a large enough effect; inconclusive = small, poorly fitted or top-dose-only effect; inactive = no such curve, though single readings can be large or run the other way; note: % is set by controls: 0 for no effect and ±100 for the full control effect; nearly all actives have a fitted effect of over 50% in size
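Fission yeast RE007 carrying one integrated HIV-1 vpr copy, seeded at OD 0.01 in PMG+AL medium with 23 nL pinned compound. Grown 24 h at 30 degrees; viability read by BacTiter-Glo luminescence after 5 min.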
AMA1-RON2 inh – inhibitors of Plasmodium falciparum AMA1-RON2 interaction; Potency, µM (highest dose often 58.2 µM), inactives show at the top dose activity change, negative = inhibition, hits mostly inhibitors; AlphaScreen AMA1-biotinylated RON2 peptide binding; hit rate 0.2% among 360,000;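 note: 0% = vehicle wells and -100% = peptide control; nearly all actives have a fitted effect of over 45% in size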
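AMA1 (3D7) with his tag at 25 nM final met compounds first, then biotinylated RON2 peptide at 25 nM; detection used donor plus acceptor beads, 10 µg/mL apiece, read by AlphaScreen after 30 min at room temperature.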
Numbers without * were called inactive; ? = inconclusive; . = no result shown; [ ] = dose if it differs, or a comment. Unless noted, calls come from the whole dose curve; as a rule, active = well fitted curve in the direction sought with a large enough effect; inconclusive = small, poorly fitted or top-dose-only effect, or another doubt; inactive = no such curve, though single readings can be large; an effect the other way counts as inactive or inconclusive. Potency is the fitted concentration of half-maximal effect.

SMILES | SARS PLP yeast | TbPYK inhibitor | LmPK inhibitor | RE007 growth inh | AMA1-RON2 inh
COc1ccc(CC(=O)Nc2ccc(-c3cn4ccccc4n3)cc2)cc1OC | 0% | -3% | 4% | -16% | -4%
COc1ccc(NC(=O)c2ccccn2)cc1 | -17% | -29% | 11µM* | ? | 4%
Cc1ccc2[nH]cc(C(=O)CN3CCN(C)CC3)c2c1 | ? | 12% | -2% | 2% | 1%
COC(=O)c1ccc(CCc2cc(O)c(Br)cc2O)cc1 | . | ? | . | 11µM* | ?
COc1cccc(CCc2ccccc2OCC(CN(C)C)OC(=O)CCC(=O)O)c1 (configuration not stated) | . | -4% | . | . | .
COc1cccc(/C=N/NC(=O)c2cnccn2)c1O | 2% | -2% | -21% | -11% | 57%
O=C(Nc1ccc(Cl)cc1)C1CCCN(c2ncnc3c2nc2n3CCCCC2)C1 (configuration not stated) | 0% | -9% | 1% | 13% | -7%
CN1CCc2cccc3c2[C@H]1Cc1ccc(O)c(O)c1-3 | -17% | ? | 5% | -10%[18.4 µM] | 10µM*
Cc1ccc(/C=C/C(=O)NC2CCCCCCC2)o1 | -75% | 7.9µM* | -7% | -91% | -23%
CCc1nc2ccc(C(=O)NCc3ccccc3OC)cn2c1N(C)Cc1ccc(N(C)C)cc1 | . | -9% | . | ? | 14µM*
S=c1[nH]nc(Cc2ccccc2)n1-c1cccc2ccccc12 | 6% | 3.5µM* | 10µM* | 13% | 105%
CN(C)c1ccc(-c2csc(C(C)(O)c3ccc(F)c(F)c3)n2)cc1 (configuration not stated) | . | -3% | . | 4%[18.4 µM] | 20µM*
O=C(C=Cc1cccnc1)c1ccccc1 | . | -2% | . | 45µM* | 7%
Cc1cc(C)n2cc(COc3ccc4ccccc4c3)nc2n1 | 10% | -10% | 0% | -5% | 26%
COc1cccc(OCc2cc(C(=O)N3CCNC(=O)C3Cc3ccccc3)no2)c1 (configuration not stated) | -2% | 4% | 0% | -7% | -4%
O=c1c2c(-c3ccccc3)csc2ncn1/N=C/c1cccc([N+](=O)[O-])c1O | -21% | -2% | ? | -25% | 20µM*
O=C1c2ccccc2C(=O)N1SC1CCCCC1 | -32% | ? | 32% | 45µM* | 9%
CCC(=NCc1cccnc1)c1c(O)n(-c2ccccc2C)c(=O)[nH]c1=O | 0% | -7% | 2% | 0% | -19%
O=C(N/N=C/c1ccc(Cl)cc1)c1sccc1OCc1ccc(F)cc1 | 2% | 0% | 8% | 5% | 40µM*
Cc1ccc(S(=O)(=O)c2nc(Nc3ccccc3)sc2Cl)cc1 | -94% | -14% | -1% | 0% | -9%
Clc1ccc(CN2CCN(c3ncccn3)CC2)c(Cl)c1 | 5% | 10% | -3% | 0% | 16µM*
O=C(Nc1ncccn1)c1ccc([N+](=O)[O-])o1 | 0% | -12% | -4% | -12% | 0%
Cc1ccc(NC(=O)Cn2ncc3c4ccccc4n(Cc4ccccc4)c3c2=O)cc1Cl | . | -4% | . | . | .
Cc1csc(NC(=O)c2ccc3ccccc3n2)n1 | 1% | 4% | -10% | -27% | 36%
COc1cccc(-n2c(SCC(=O)Nc3cccc(C)c3)nc3c([nH]c4ccccc43)c2=O)c1 | . | -2% | . | . | .
SMILES | SARS PLP yeast | TbPYK inhibitor | LmPK inhibitor | RE007 growth inh | AMA1-RON2 inh
N/C(=N\OC(=O)c1ccc(Cl)cc1Cl)c1ccc(Cl)cc1 | -31% | 3% | -13% | ? | 10%
CCOC(=O)CCCCC(=O)c1[nH]c(=O)[nH]c1Cn1cnc2ccccc21 | 3% | 1% | -7% | -2% | 38µM*
O=C(/C(=C/O)N=Nc1ccc(Cl)cc1)c1ccncc1 | -26% | 8% | -2% | 20µM* | -30%
COC1=C(Nc2ccccc2)C(=O)c2ccccc2C1=O | 7% | 6% | -15% | ? | 10µM*
O=C(Nc1ccccc1)C(=O)Nc1cccnc1 | -2% | -16% | 14µM* | -19% | -6%
CSc1ccc(C(=O)C2CCCN(Cc3cccnc3)C2)cc1 (configuration not stated) | 0% | -5% | 12% | -6% | 4%
c1coc(-c2nc(-c3ccncc3)no2)c1 | -5% | -19% | 22µM* | -28% | 6%
Cc1ccc2nc(-c3ccccn3)[nH]c2c1 | -16% | ? | 22µM* | ? | 17%
CN(C)c1ccc2c(c1[N+](=O)[O-])Cc1ccccc1-2 | . | -2% | . | -29% | 10µM*
Cc1cc(NS(=O)(=O)c2ccc(NC(=O)c3oc4ccccc4c3C)cc2)no1 | ? | -3% | 2% | -3% | 30µM*
O=C(/C=C\Nc1cccc(F)c1)c1ccc2c(c1)OCO2 | -7% | -4% | 13µM* | ? | 0%
COc1ccc(C(CCN2CCCCC2)c2c(OC)cc(OC)c3c(-c4ccccc4)cc(=O)oc23)cc1 (configuration not stated) | 0% | 0% | 2% | 3% | -3%
COCC(=O)N1CCc2nc(COc3ccccc3)c3c(c2C1)CO[C@@H](C)C3 | . | . | 0%[11.5 µM] | . | .
O=C(O)c1cc(O)c2c(c1)[C@@H]([C@H]1c3cc(C(=O)O)cc(O)c3C(=O)c3c(O[C@@H]4O[C@H](CO)[C@@H](O)[C@H](O)[C@H]4O)cccc31)c1cccc(O[C@@H]3O[C@H](CO)[C@@H](O)[C@H](O)[C@H]3O)c1C2=O | -1% | -8% | . | 28% | 1.4µM*
Cc1ccc(NC(=S)c2nc3ccccc3s2)cc1 | -3% | 14% | -6% | -6% | 10µM*
O=[N+]([O-])c1ccccc1N/N=C1\CC2CC=CC12 (configuration not stated) | -1% | 5% | -7% | -1% | 20µM*
CC(/C=N/N1CCN(c2ccccc2)CC1)=C\c1ccccc1 | -2% | 5% | -17% | 4% | -8%
CC(=O)OC(=C(OC(C)=O)c1ccccc1)c1ccccc1 | . | 4% | . | 7% | -15%
CCS(=O)(=O)c1ccc2oc(Nc3ccccc3Br)nc2c1 | -2% | 1% | 16µM* | -16% | -23%
Nc1c(C(=O)NCC2CCCO2)sc2nc3c(c(-c4ccco4)c12)CC/C3=C\c1ccco1 (configuration not stated) | 20% | -6% | -5% | -2% | 8.9µM*
CCC(Sc1nc2cc(OC)c(OC)cc2c(=O)n1Cc1ccc(Cl)cc1)C(=O)NCCOC (configuration not stated) | . | -1% | . | . | .

Screening results: PubChem, National Center for Advancing Translational Sciences (NCATS)
